# JMJD2A Tudor – qHTS Assay for Inhibitors of JMJD2A-Tudor Domain | Lysine-specific demethylase 4A (Homo sapiens), O75164 | Potency, µM (doses to about 114 µM), hits mostly inhibitors | AlphaScreen JMJD2A-Tudor / H3K4me3 peptide binding | 390,000 tested, 4.4% active; further: nearly all actives have a fitted effect of over 50% in size
# Six1-Eya2 blk – qHTS Assay for Inhibitors of the Six1/Eya2 Interaction. Homeobox protein SIX1 (Homo sapiens) + Protein phosphatase EYA2 (Homo sapiens), …. AlphaScreen GST-Six1/His-Eya2 binding, biochemical; stronger effect = lower value. activity change, % (concentration not given with the values). 360,000 tested, 0.56% active. AID 651725, 2012; in the data active means activity change below about -65%; inconclusive means mostly about -30% to -63%
#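 GST-Six1 + His-Eya2 (5X stock: 250/500 nM); Tris pH 8.0, 300 mM NaCl, 0.05% BSA, 0.02% Tween 20; GSH donor/Ni acceptor beads; 1 h 37 °C dark; AlphaScreen readout.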
# BAZ2B inh – qHTS Assay for Inhibitors of BAZ2B; AlphaScreen BAZ2B-H3K14Ac peptide displacement; Bromodomain adjacent to zinc finger domain protein 2B (Homo sapiens), Q9UIF8; Potency, µM (highest dose often 114 µM), hits mostly inhibitors; 360,000 tested, 4.4% active; further: nearly all actives have a fitted effect of over 60% in size
#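 Compounds, titrated to a top concentration of 110 uM, were incubated 30 min at room temperature with preformed BAZ2B/acetyl-K14 H3 peptide complex (50 nM each). Proximity signal was measured by AlphaScreen after 20 min with beads.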
# G9a block – qHTS Assay for Inhibitors of Histone Lysine Methyltransferase G9a; Histone-lysine N-methyltransferase EHMT2 (Homo sapiens), Q96KQ7; G9a H3K9 monomethylation, AlphaScreen, 2 h; Potency, µM (series often up to 102 µM), hits mostly inhibitors; 350,000 tested, 8.8% active; AID 504332, 2011; further: nearly all actives have a fitted effect of over 75% in size
# Target sequence (Q96KQ7 913-1193 limits assumed): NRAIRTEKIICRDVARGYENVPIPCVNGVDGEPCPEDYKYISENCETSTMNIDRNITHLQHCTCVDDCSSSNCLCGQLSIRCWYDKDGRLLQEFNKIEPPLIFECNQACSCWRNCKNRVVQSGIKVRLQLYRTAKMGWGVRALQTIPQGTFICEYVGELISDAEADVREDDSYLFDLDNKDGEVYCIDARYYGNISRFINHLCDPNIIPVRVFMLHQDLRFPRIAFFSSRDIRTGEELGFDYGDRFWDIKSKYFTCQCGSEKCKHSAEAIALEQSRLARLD
#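 AlphaScreen detection with an anti-monomethyl H3K9 antibody quantified product after a 2 h room-temperature reaction containing 500 nM biotinylated H3K9 peptide, 20 µM SAM and 20 nM enzyme, which had been preincubated 15 min with compound.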
# CtBP-E1A inh – qHTS Assay for Inhibitors of the CtBP/E1A Interaction; CtBP / adenovirus E1A interaction (AlphaScreen); AlphaScreen GST-E1A/His-CtBP binding, 1536-well; stronger effect = lower value; activity change, % (concentration not given with the values); 340,000 tested, 0.49% active; in the data active means activity change below about -65%; inconclusive means mostly about -30% to -63%
#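 Protein mix (5X: 125 nM each GST-E1A, His-CtBP) was incubated with pinned compound 2 h at 37 deg C in dark, in 50 mM Tris pH 8.0 buffer with 300 mM NaCl. Glutathione donor and nickel acceptor beads followed; AlphaScreen signal read after 1 h.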
# HP1b binding inh – HTS for Inhibitors of HP1-beta Chromodomain Interactions with Methylated Histone Tails; AID 540317, 2011; Potency, µM (series often up to 114 µM), usual class: inhibitors; AlphaScreen HP1-beta / biotin-H3K9me3 peptide binding; Chromobox protein homolog 1 (Homo sapiens), P83916; 390,000 tested, 0.56% active; further: nearly all actives have a fitted effect of over 70% in size
# Target sequence (P83916 whole entry, looked up): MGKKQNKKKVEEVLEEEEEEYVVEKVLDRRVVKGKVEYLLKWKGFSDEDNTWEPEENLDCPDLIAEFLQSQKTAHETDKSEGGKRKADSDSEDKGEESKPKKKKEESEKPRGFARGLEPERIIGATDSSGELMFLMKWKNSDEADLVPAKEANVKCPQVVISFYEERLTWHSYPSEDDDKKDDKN
#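 AlphaScreen: HP1-beta (50 nM) preformed 30 min with biotin-H3(1-18)K9me3 peptide (50 nM) in PBS pH 7.4, 0.01% Tween-20. Compound added for 30 min at RT, then streptavidin donor/nickel chelate acceptor beads (10 ug/mL) for 30 min.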
# Hits are given with their value; n = inactive; u = inconclusive; x = no result shown; [ ] = dose if it differs, or a comment. In the library only some 10% were active in any assay of this set; here they are far more common. Unless noted, the call rests on the fitted dose curve; in most records, active means well fitted inhibition curve with a large enough effect; inconclusive means small, poorly fitted or top-dose-only effect; inactive means no such curve, though single readings can be large or run the other way.
SMILES,JMJD2A Tudor,Six1-Eya2 blk,BAZ2B inh,G9a block,CtBP-E1A inh,HP1b binding inh
COc1ccc(CC(=O)NC(=S)NNC(=O)COc2c(C)cccc2C)cc1,16µM,n,n,1.1µM,n,u
Cc1cccnc1NC1=NCC(C)S1 (stereo not drawn),n[11.4 µM],n,n,4µM,n,n
CN1CCc2nc(SCc3ccccc3Br)c(C#N)cc2C1,u,n,n,18µM,x,n
COP(=S)(OC)Oc1ccc(S(=O)(=O)N(C)C)cc1,x,x,x,10µM,x,x
COc1cccc(CNCCc2c[nH]c3ccccc23)c1,3.55µM,n,79.4µM,n[2.33 µM],n,n
Cc1ccc(-n2c(O)c(/C=N/c3ncc(Br)cc3Br)c(=O)[nH]c2=O)cc1,n,n,u,n,n,n
COC(=O)C(O)(c1c(C)[nH]n(-c2ccccc2)c1=O)C(F)(F)F (stereo not drawn),n,n,u,32µM,n,n
Cc1ccc2[nH]c3c(c2c1)CN(C(=O)CN1C[C@H]2C[C@@H](C1)c1cccc(=O)n1C2)CC3,n,n,n,50µM,n,n
Cc1cc(N=Nc2ccccc2C)ccc1N,39.8µM,u,x,x,u,35.5µM
CCCN(C(=O)c1cc2c(=O)oc3ccccc3c2s1)c1cccc(Cl)c1,u,x,n,n,x,n
Cn1c(=O)n(C)c2cc(CNCCc3ccccc3F)ccc21,n,x,u,n,x,n
O=C(c1ccccc1Cl)N1CCC(c2nc3ccccc3s2)CC1,n,x,n,n,x,n
CCOC(=O)c1cc(CC)sc1/N=C/c1c(O)[nH]c(=S)[nH]c1=O,n,n,n,u,n,n
Cc1ccc(-n2nc3ccc(NC(=O)COc4ccccc4C)cc3n2)cc1,n,x,n,n,x,n
C[C@@H]1CC([C@H](O)CC2CC(=O)NC(=O)C2)C(=O)[C@@H](C)C1 (stereo partly drawn),x,x,x,n,x,x
CCOC(=O)C(O)(c1ccc(NC(=S)NC(=O)c2ccc(Cl)cc2Cl)c(C)c1)C(F)(F)F (stereo not drawn),n,n,n,n,n,n
Cc1ccc(N2CCN(C(=O)c3cn(CC4CCCCC4)nn3)C(C)C2)cc1 (stereo not drawn),u,n,x,x,n,n
COC(=O)[C@]12C(=O)C(C)=C(O)[C@@]1(C)C(C)=CC1[C@@]34CC[C@@H](OC(C)=O)C(C)(C)C3C(C[C@]12C)OC4=O (stereo partly drawn),n,n,n,n[12.7 µM],n,n
COC(=O)CSc1nc2sc3c(c2c(=O)n1C1CCCCC1)CCN(C)C3,x,x,n,44.7µM,x,x
CN(C[C@H](Cc1ccccc1)N(C[C@H](Cc1ccccc1)N(CC1(c2ccccc2)CC1)N=O)N=O)N=O,n,n,u,n,n,n
CC(=O)CC(c1ccc2c(c1)OCO2)c1c(O)c2ccccc2oc1=O (stereo not drawn),x,n,x,x,n,x
COc1ccc(CCN)cc1O,n,n,x,u,n,n
CC/C(=C(\c1ccc(O)cc1)c1ccc(OCCN(C)C)cc1)c1ccccc1,56µM,n,45µM,u,n,n
CN(Cc1ccccc1)C(=C(Cl)Cl)/C(=C1/NCCN1Cc1ccc(Cl)nc1)[N+](=O)[O-],n,n,n,50µM,n,n
CCOC(=O)c1cc(CC)sc1/N=C/C1C(=O)NC(=S)NC1=O,n,n,x,45µM,n,n
S=C=Nc1cccc(C2(N3CCCCC3)CCCCC2)c1,n,n,n,14µM,n,n

# Source: PubChem (National Center for Advancing Translational Sciences (NCATS))
